Data from PubChem BioAssay AID686978 (National Center for Advancing Translational Sciences (NCATS), 2013).
“And” between values parts separate entries of the source, which are not always exact repeats. Identical values can stand only once. The whole screen tested about 420,000 compounds, of which about 64,000 (15%) were called active. Inconclusive results (about 27%) are left out. A selection follows. Values without a mark were called inactive. Calls follow the shape of the dose curve; as a rule, active = well fitted inhibition curve with a large enough effect; inconclusive = small, poorly fitted or top-dose-only effect; inactive = flat fitted curve, though single readings scatter.

Assay: qHTS for Inhibitors of human tyrosyl-DNA phosphodiesterase 1 (TDP1): qHTS in cells in absence of CPT; also: nearly all actives have a fitted effect of over 55% in size
Settings: DT40 Tdp1-/- hTDP1 cells, no CPT, ATP luminescence, 48 h; activity change, negative = growth inhibition: at 46.2 µM (top of the series)
Procedure, shortened: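 A cellular qHTS used chicken DT40 cells lacking endogenous Tdp1 but carrying stably transfected human TDP1. Compounds were applied without camptothecin, and cell growth kinetics were judged by ATP-dependent luminescence after ≥48 hr.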
% is scaled to controls: 0 for no effect and ±100 for the full control effect; potency is read from the fitted curve at half-maximal effect.

Row | SMILES | activity change, negative = growth inhibition [%] | Potency
1 | O=C(O)c1ccc(-n2nc(-c3ccccc3)c3ccccc3c2=O)cc1 | -23.9 | 
2 | CC1=C(C(=O)N(C)C)CC(CC(=O)NCCc2ccccn2)C(=O)N1CCC1=CCCCC1 (stereo not drawn) | -10.7 | 
3 | COc1cccc(-c2nc3n(n2)C(c2ccccc2Cl)C(C(N)=O)=C(C)N3)c1 (stereo not drawn) | -28.2 | 
4 | Cc1ccc(-c2cc(C(=O)NC3CCN(Cc4ccccc4)CC3)c3ccccc3n2)cc1 |  | 16.4 µM (active)
5 | COc1ccc(CNC(=O)C(=O)NCC2OCCN2C(=O)c2ccc(OC)cc2)cc1 (stereo not drawn) | -16.3 | 
6 | CC(C)(C)C(=O)c1c(N)[nH]c(C(=O)c2ccccc2)c1-c1ccc(F)cc1 | -27 | 
7 | COc1ccc(C(=O)NCCc2ccc(S(N)(=O)=O)cc2)cc1OC | -4.05 | 
8 | Cc1ccccc1NC(=O)Cc1nc(COC(=O)c2cccnc2Cl)cs1 | -10.3 | 
9 | Cc1cc(C)c2c(c1)cc(C)c1nnc(SCC(=O)Nc3cc(C)on3)n12 |  | 11.6 µM (active)
10 | O=C(Nc1ccc(F)cc1)C(CCc1ccccc1)N1CCN(CC(=O)N2CCCC2)CC1 (stereo not drawn) | -24.4 | 
11 | CCOC(=O)[C@H]1[C@H]2COc3ccccc3[C@@H]2N2C(=O)CN(Cc3ccccc3)C(=O)[C@@]12C | -21.1 | 
12 | Cc1n[nH]c(C)c1S(=O)(=O)N1CCCC(C(=O)NCC2COc3ccccc3O2)C1 (stereo not drawn) | -25.9 | 
13 | CCCC(=O)N1CCC1(C)C(=O)NCc1ccc(SC)cc1 (stereo not drawn) | -13.7 | 
14 | Brc1ccc(-c2n(-c3ccccn3)c3ccccc3[n+]2-c2ccccn2)cc1 |  | 13 µM (active)
15 | COc1cccc2[nH]c(C(=O)NCCc3ccccc3)cc12 | -2.24 | 
16 | O=C(CCn1nnc2ccccc21)OCC(=O)c1ccc([N+](=O)[O-])cc1 | -16.2 | 
17 | O=C(C1CCCO1)N1CCN(C(=S)NC2CC2)CC1 (stereo not drawn) | 1.54 | 
18 | Nc1ccc(C(=O)Nc2ccccc2N)cc1 |  | 2.37 µM (active) and 3.26 µM (active)
19 | COc1cc(C(=O)NCCOC(=O)c2cccc(N(C)C)c2)cc(OC)c1OC | -26.7 | 
20 | COc1cccc(Nc2nnc(SCC(=O)N3CC(=O)Nc4ccccc43)s2)c1 | -29.2 | 
21 | COc1ccc(C23NCCN2C(=O)c2ccccc23)cc1 (stereo not drawn) | 11 | 
22 | CC/C(Cc1ccccc1)=N/NC(=O)CCn1nnc2ccccc21 | 0.293 | 
23 | Cc1cc(=O)oc2ccc(OCC(=O)O)cc12 | 14.6 | 
24 | CCC1(CC)NC(=O)N(CC(=O)OCC(=O)Nc2ccc(C(F)(F)F)cc2)C1=O | -10.4 | 
25 | COc1ccc(C2(c3ccc(OC)cc3)NC(=O)N(CC(=O)Nc3cc(C)on3)C2=O)cc1 |  | 16.4 µM (active)
26 | COc1ccc(CCNC(=O)CCCCCNC(=O)N2CCn3c2nc2ccccc23)cc1OC | -26.2 | 
27 | O=c1onc(-c2cccs2)n1Cc1ccccc1 | 5.15 | 

Row | SMILES | activity change, negative = growth inhibition [%] | Potency
28 | COc1ccc(N(Cc2ccccc2)S(=O)(=O)c2cccc(C(=O)O)c2)cc1 | 2.71 | 
29 | CN1OC[C@@H]2CN(C(=O)c3cccc4ccccc34)[C@H](c3ccc(N4CCCCC4)cc3)C[C@@H]21 | 0.0679 | 
30 | O=S1(=O)CC(N2CCN(Cc3ccccc3F)CC2)CN1Cc1cn(Cc2cccc(C(F)(F)F)c2)nn1 (stereo not drawn) |  | 16.4 µM (active)
31 | CCCC(=O)NC(Nc1ccccc1OC)C(Cl)(Cl)Cl (stereo not drawn) | -15.5 | 
32 | NC(Cc1ccc(F)cc1)c1csc(Nc2nncc3ccccc23)n1 (stereo not drawn) |  | 4.11 µM (active)
33 | Cc1nnc(NC(=O)CCCOc2ccccc2)s1 | -5.9 | 
34 | COc1ccc(CNCCCNCc2ccc(OC)c(OC)c2)cc1OC | -14.4 | 
35 | CCCCCNC(=O)Cc1ccc(OC)cc1 | -23 | 
36 | NC(=O)CCCC1=NS(=O)(=O)c2ccccc2N1 | 2.92 | 
37 | CCC(C(=O)N1CCOCC1)n1c(C(=O)OC)cc2occc21 (stereo not drawn) | 1.19 | 
38 | CN(Cc1ccccc1)c1nc2c(c(=O)[nH]c(=O)n2C)n1CCSc1nc2ccccc2[nH]1 | -2.54 | 
39 | Cc1ccc(NC(=O)CSc2nc3ccccc3c3nc(CCn4cncc4C)nn23)cc1F |  | 20.6 µM (active)
40 | CCC1CN(CCNC(=O)c2ccsc2)Cc2cc(OC)ccc2O1 (stereo not drawn) | -14.3 | 
41 | O=C(Cc1ccc(Cl)cc1)Nc1ccc2nn(-c3ccc(Cl)cc3)nc2c1 | -8 | 
42 | Cc1ccccc1N1CC(c2nc3ccccc3[nH]2)CC1=O (stereo not drawn) | 1.36 | 
43 | Cc1ccc(S(=O)(=O)N2CCCC2CO)cc1 (stereo not drawn) | 0.298 | 
44 | Cc1ccc(N(C(=O)c2snc(C(N)=O)c2N)C(C(=O)NCC2CCCO2)c2c[nH]c3ccccc23)cc1 (stereo not drawn) |  | 4.11 µM (active)
45 | CCCN1C(=O)C(O)(CC(=O)c2ccc(CC)cc2)c2cc(Br)ccc21 (stereo not drawn) |  | 6.51 µM (active)
46 | CCN1CCN(Cc2c(O)ccc3c(=O)c(-c4ccc(OC)c(OC)c4)c(C(F)(F)F)oc23)CC1 | -17.6 | 
47 | Cc1cc2nc3c(=O)n(Cc4ccccc4)c(=O)[nH]c3nc2cc1N | -27.9 | 
48 | O=C(NNC(=S)NCCCN1CCOCC1)c1ccncc1 | 3.65 | 
49 | COc1ccc(N2CCN(C(=O)COC(=O)c3cccc(S(=O)(=O)Nc4ccccc4OC)c3)CC2)cc1 |  | 20.6 µM (active)
50 | COc1cccc(CNn2cn[nH]c2=S)c1OCc1ccccc1 | 18.9 | 
51 | NC(=O)COc1ccc2c3c(c(=O)oc2c1)CCCCC3 | -16.1 | 
52 | Clc1ccc(Cc2nnc(-c3cccs3)o2)cc1 | -21.9 | 
53 | COc1ccc(C2=NN(C(=O)c3ccccc3C(=O)O)C(c3ccccc3O)C2)cc1 (stereo not drawn) | -19.5 | 
